HCMV inh – human cytomegalovirus inhibition. HFF cells, HCMV-luciferase reporter, 72 h; hits give low values. activity change, negative = inhibition, % at 57.5 µM. 4.5% of 410,000 active. AID 1259415; in the data active = activity change below about -60%; inconclusive = no clear call, values can overlap the other calls; inactive = above about -39%
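Human foreskin fibroblasts infected with luciferase-reporter HCMV at MOI 1 PFU/cell, compounds at two doses. Luciferase measured 72 h post infection; normalized to buffer-only basal and Salinomycin (10uM) controls.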
CHX counter – affects cycloheximide protein synthesis inhibition readout, counter-screen. AID 2314. max response, %. cell reporter, cycloheximide protein synthesis inhibition counterscreen. 12% of 300,000 active; in the data active = max response mostly above about 13%, no sharp cut-off; inactive = mostly below about 14%; also: read at 38.3 µM for the half of the compounds with a filed dose
Shiga inhibitor – inhibitors of Shiga toxin in Vero cells. inhibition, % at 38.7 µM. Vero cells, Shiga toxin protein synthesis inhibition reporter. 9.2% of 290,000 active. AID 2315; in the data active = inhibition mostly above about 28%, no sharp cut-off; inactive = mostly below about 43%
Pf growth 96h – P. falciparum growth inhibition at 96 hour, primary screen for plastid delayed-death inhibitors; P. falciparum luciferase reporter growth, 96 h; Potency, µM (series often up to 28.7 µM), actives largely listed as inhibitors; 6.9% of 320,000 active; AID 504834
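Two-generation exposure (96 h) targets delayed-death phenotype. Reporter parasites carrying integrated firefly luciferase, in red cells at 2% hematocrit and 0.05% parasitemia final, kept at 37 C, 5% CO2; luminescence loss indicates inhibition.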
Pf growth 48h – P. falciparum growth inhibition at 48 hours (one generation); P. falciparum luciferase growth in erythrocytes, 48 h; Potency, µM (doses to about 28.7 µM), actives largely listed as inhibitors; 5.9% of 310,000 active; AID 504832
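Compounds are pin-transferred into medium, infected erythrocytes (2% hematocrit, 0.1% parasitemia final) are added, and plates sit one parasite generation at 37 C in 5% CO2. Detection reagent is then added and luminescence measured.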
Numbers stand for hits; – = inactive; ? = inconclusive; · = not tested or not shown; [ ] = another dose, or the depositor's remark. Compounds with a hit are over-represented: about 20% of the library has one in this group of screens. Unless noted, calls follow the shape of the dose curve; as a rule, active = well fitted inhibition curve with a large enough effect; inconclusive = small, poorly fitted or top-dose-only effect, or another doubt; inactive = no such curve, though single readings can be large or run the other way.

SMILES | HCMV inh | CHX counter | Shiga inhibitor | Pf growth 96h | Pf growth 48h
CCN(Cc1ccccc1)C(=O)c1ccc(N(C)S(=O)(=O)c2ccc(C)cc2)cc1 | – | · | · | ? | 15µM
COc1cccc(C(=O)OCC(=O)N2CCc3ccccc32)c1OC | -98 | · | · | – | –
Cc1cc(=O)oc2c(C)c3occc3cc12 | – | – | · | – | ?
O=C(C1CC1)N1CCN(c2nc3c(Cl)cccc3s2)CC1 | – | · | · | · | ·
CC(OC(=O)c1cc(=O)[nH]c2ccccc12)c1ccccc1 (stereo not given) | – | 32 | 70 | · | –
OCCN1CCN(c2cc(-c3ccccc3)c3ccccc3n2)CC1 | -63 | – | – | 13µM | ?
O=C(c1cccs1)c1cn(CC(=O)N2CCc3ccccc3C2)c2ccccc12 | – | 48.2 | – | – | ?
Oc1cccc(N2Cc3ccccc3C2)c1 | · | – | 31 | – | –
COc1ccc(-c2c(C)nn(-c3ccccc3)c2N)cc1 | – | 23 | – | – | ·
CCN(CC)c1ccc(NC(=O)c2cc3ccccc3o2)c(C)c1 | – | 26 | 59 | – | –
CCC(=O)N1CCC(C)(C(=O)Nc2ccc3c(c2)OCCO3)C1 (stereo not given) | – | · | · | · | ·
COc1ccc(CN2CCC(C(=O)Nc3ccc(Oc4cccnc4)cc3)CC2)c(C)c1C | ? | – | – | – | 7.4µM
C[C@@H]1CN([C@@H](C)CO)C(=O)CCCn2nncc2CO[C@@H]1CN(C)C(=O)Nc1ccccc1C(F)(F)F | – | · | · | · | ·
COC(=O)[C@@H]1[C@@H](C(=O)OC)C2(c3ccccc3-c3ccccc32)N(c2ccc(Cl)cc2)N1C#N | -82 | – | – | ? | ?
Cc1ccc(S(=O)(=O)N2CCC(C(=O)NCC3CC3)CC2)cc1 | – | – | – | – | 5.86µM
O=C(CSc1nc(-c2ccccc2)nc2ccccc12)Nc1nccs1 | – | – | – | ? | –
O=C(CCNC(=O)c1ccccc1Cl)Nc1nc2ccccc2s1 | – | 37 | 143 | – | –
O=C(CCNS(=O)(=O)c1ccc2c(c1)CCCC(=O)N2)NCc1ccccc1Cl | – | · | · | · | ·
CNS(=O)(=O)c1ccc2nc(NC(=O)/C=C/c3ccco3)sc2c1 | – | – | – | – | –
O=c1[nH]c2cc3c(cc2cc1C(c1nnnn1Cc1ccccc1)N1CCCc2ccccc21)OCO3 (stereo not given) | -85 | 16 | 44 | – | –
O=[N+]([O-])c1ccc(COc2ccc(-c3[nH]ncc3-c3ccc(Cl)cc3)c(O)c2)cc1 | – | – | – | ? | 2.3µM
Cc1ccc(C(=O)c2ccccc2C(=O)OCC(=O)Nc2cccc([N+](=O)[O-])c2)cc1 | – | – | – | – | –
Cc1ccc(S(=O)(=O)Cc2ccc(C(=O)N3CCN(Cc4ccccc4)CC3)o2)cc1 | – | – | – | – | ?
O=C1c2ccccc2NC(c2ccccc2Cl)N1N=C1CCCCCC1 (stereo not given) | – | 37.4 | 89.1 | – | –
Cc1cccc(NC(=O)NN2CCN(C)CC2)c1C | – | – | – | – | –
SMILES | HCMV inh | CHX counter | Shiga inhibitor | Pf growth 96h | Pf growth 48h
COC(c1ccccc1)c1nnc(CCC(=O)N(C)CCCC2CCCC2)o1 (stereo not given) | – | 27 | 46 | ? | –
Cc1ccc(C)c(N(CC(=O)NC(C)(C)C)C(=O)CNC(=O)c2cccs2)c1 | – | – | – | – | –
CCCCNS(=O)(=O)c1ccc(NC(=O)Cc2ccc(OC)cc2)cc1 | -67 | – | – | – | –[5.75 µM]
C=C(C)[C@@H]1CCC2(C(=O)O)CC[C@]3(C)[C@H](CC[C@@H]4[C@@]5(C)CCC(=O)C(C)(C)[C@@H]5CC[C@]43C)[C@@H]12 (stereo not given in full) | ? | – | – | ? | ?
Cc1cc(-c2ccccc2C(=O)NC2CCCCC2)on1 | ? | – | – | – | –
COc1ccc(C2CC(c3ccc(OC)c(OC)c3)=NN2C(=O)c2ccccc2)cc1 (stereo not given) | – | – | – | ? | ?
O=C(Nc1ccccc1)c1ccccc1OCc1ccc(F)cc1 | – | – | · | – | –
N#Cc1ccc(NC(=O)c2cc(=O)c3ccccc3o2)cc1 | ? | – | – | – | –
Clc1ccc(C=NNc2ccccn2)c(Cl)c1 | – | · | · | · | ·
CCc1ccc(-n2c(=O)c3c4c(sc3n(CC(=O)c3ccc(Br)cc3)c2=O)CCC4)cc1 | – | · | · | · | ·
CCCn1c(=O)c2ccccc2n2c(SCCOc3ccc(Cl)cc3)nnc12 | – | – | 70 | – | –
CCOC(=O)c1c(C)[nH]c(CCC(=O)Nc2ccc(N(CC)CC)cc2C)c1C | – | · | · | · | ·
CCCCCC(=O)Nc1nc(C)c(-c2csc(Nc3ccccc3OC)n2)s1 | – | – | – | 2.9µM | ?
CN(C)c1ccc(C=C(C#N)C#N)cc1 | – | – | – | ? | –
Cc1cc(OC(=O)CCNC(=O)OC(C)(C)C)c2c3c(c(=O)oc2c1)CCC3 | – | – | – | 4.7µM | 4.7µM
O=c1[nH]c2ccccc2n1C1CCN(C(c2cccs2)c2nnnn2-c2ccc3c(c2)OCCO3)CC1 (stereo not given) | -80 | · | · | · | ·
CC(C)(CN1CCC(Cc2ccccc2)CC1)NS(=O)(=O)c1ccccc1 | – | – | – | – | 12µM
CCCc1cc2c(=O)c(-c3ccccn3)c(C)oc2cc1O | – | – | – | 9.3µM | ?
COc1ccc(C2NC(=O)N(C)C3=C2C(=O)N(c2ccc(Br)cc2)C3)cc1 (stereo not given) | – | · | · | · | ·
CCCc1c(C)c2cccc(C)c2[nH]c1=O | – | – | – | – | –
COc1cc(C(C)=O)ccc1OCC(=O)NCC1(N2CCCCC2)CCCCC1 | – | – | – | – | –
O=C(NCc1nc2ccccc2[nH]1)C1=C[C@@H](c2csc3ccccc23)C[C@@H](OCc2ccc(CO)cc2)O1 | – | – | – | 3.3µM | ?
CCc1ccc(N(C(=O)c2ccco2)C(C(=O)NC2CCCC2)c2ccncc2)cc1 (stereo not given) | – | 15.0 | 74.2 | ? | –
CCOC(=O)c1sc2nc(C)c([N+](=O)[O-])c(COC)c2c1N | – | – | – | – | 10.4µM
C=CCOc1c(CNc2cccc(C(=O)O)c2)cccc1OCC | -81.0 | – | – | – | –
SMILES | HCMV inh | CHX counter | Shiga inhibitor | Pf growth 96h | Pf growth 48h
Clc1cc(Cl)c2nc(N3CCCC3)sc2c1 | – | · | · | · | ·
O=C(O)c1cccc(-c2ccc3c(c2)OCO3)c1 | – | – | – | 3.7µM | –
COc1cc(CC(=O)N(c2ccccc2)c2nc(C)cs2)cc(OC)c1OC | – | – | – | ? | ?
C/C(=N\O)C(=O)NCc1ccccn1 | – | – | – | – | –
Nc1ccccc1C(=O)OCC(=O)N1CCc2ccccc21 | – | 39 | 79 | · | –
CCOC(=O)c1c(C)c(C(=O)NC2CCCCCC2)c(C)n1C | – | – | – | · | –
CCCC(=O)N1CCN(Cc2nc3cc([N+](=O)[O-])ccc3n2C)CC1 | – | – | – | – | –
CCOc1ccc(CCNC(=O)c2cnc3c(-c4ccc(F)cc4)c(C)nn3c2C)cc1 | – | · | · | · | ·
O=C(Nc1ccc(F)cc1F)NC1CCN(Cc2c(F)cccc2Cl)CC1 | -68 | – | – | ? | ?
CN(Cc1ccccc1)c1nc2c(c(=O)n(C)c(=O)n2C)n1CCSc1ncccn1 | – | – | – | ? | 10µM
C=CCSc1nc2ccccc2n1C(=O)/C=C/c1cc(OC)c(OC)c(OC)c1 | -111 | 49 | 111 | – | ?
O=C(CC(=O)c1ccccc1)c1ccccc1 | – | · | · | · | ·
